From the supplement of paper PMC3334620
Over roughly 33,000 sequences, “E-score (-0.5 to 0.5)” has its median near -0.012; the highest 2% begin near 0.27. The full list was thinned out, with the highest values kept by preference.

molecular target: T1, Vhr1 (UniProt P40522); assay: PBM E-score (8-mer binding enrichment) (E-score (-0.5 to 0.5)); higher = stronger / more preferred TF binding; conditions: protein concentration: 200 nM; construct: GST-full length
T1 sequence: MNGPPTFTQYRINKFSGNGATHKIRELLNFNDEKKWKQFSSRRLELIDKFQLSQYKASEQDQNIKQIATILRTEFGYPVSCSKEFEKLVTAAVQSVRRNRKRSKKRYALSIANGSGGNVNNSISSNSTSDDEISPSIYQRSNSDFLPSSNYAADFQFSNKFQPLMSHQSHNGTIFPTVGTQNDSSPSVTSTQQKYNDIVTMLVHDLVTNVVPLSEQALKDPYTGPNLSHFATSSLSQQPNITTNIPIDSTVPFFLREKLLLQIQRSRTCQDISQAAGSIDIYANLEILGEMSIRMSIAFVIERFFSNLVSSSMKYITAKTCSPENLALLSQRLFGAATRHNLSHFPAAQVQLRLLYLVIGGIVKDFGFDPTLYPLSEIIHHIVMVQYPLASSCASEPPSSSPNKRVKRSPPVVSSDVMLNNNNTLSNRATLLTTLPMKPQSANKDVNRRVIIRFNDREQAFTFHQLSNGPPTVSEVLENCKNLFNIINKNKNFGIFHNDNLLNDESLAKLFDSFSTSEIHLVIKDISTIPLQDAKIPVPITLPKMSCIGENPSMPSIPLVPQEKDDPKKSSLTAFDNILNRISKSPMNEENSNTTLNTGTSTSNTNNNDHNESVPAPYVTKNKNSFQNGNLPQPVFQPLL
Method in brief: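 Universal all-10-mer Agilent arrays, double-stranded by primer extension on fresh or once-stripped slides, were probed with about 100-200 nM GST-tagged yeast transcription factors made by PURExpress. Fluorescent anti-GST detected bound protein, and masliner normalised the scans. E-scores from the Universal PBM Analysis Suite were given to each ungapped eight-base word pooled with its reverse complement.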

Sequence | PBM E-score
CTTGAGTC | 0.333
GGACTCAC | 0.372
ATCAAAGG | -0.0468
GGTAGTAA | -0.193
ACCGCGGC | 0.0296
CCAGTCGA | 0.0785
CATACTCC | 0.125
CGGCTACA | 0.153
CGTCATAC | 0.189
TAGTAATA | 0.191
AACGGGCC | -0.204
TAGTTATA | 0.00574
GTTCATTA | -0.0167
ATGACTTC | 0.341
GATTCTCA | 0.078
CTTACCCC | -0.156
GGAATCCC | 0.034
ATGAATCA | 0.423
CGTGTCAG | 0.037
GCGAAGAA | -0.191
ATGGTTCA | 0.366
TAGTCGAA | 0.0212
ACTGAGTG | 0.0665
GGTGCTAA | -0.166
CAGAAATG | -0.168

Sequence | PBM E-score
GATAGTAA | 0.0876
AGTTTGAT | 0.0522
GCTTAGTA | -0.171
ATATTATG | 0.324
GGGGCCCA | -0.0152
GGTACTCA | 0.281
AGGGAGTC | 0.343
ACTGACTG | 0.0572
AGTCCCCG | 0.0704
ACTGACCA | -0.0638
ATGATTTC | 0.249
CTCATCAG | 0.312
ATGACTAC | 0.462
AGTAGGCA | 0.154
CGCACCAA | 0.143
ATCATGAC | 0.335
AATAATCA | 0.203
CCACCTCG | -0.085
CAGTTACG | -0.125
CTCACTGA | 0.14
CGAACTAG | -0.0301
AGTGACTG | 0.288
ACCGACTG | 0.177
CACTCAGA | 0.12
ATGAGTTC | 0.00071

Sequence | PBM E-score
GCTGACTA | 0.324
CGTCACCA | -0.036
GACGACTA | 0.162
CTGGGTGA | 0.275
AGTCACAC | 0.415
ACTATGAC | 0.286
CCACACAG | 0.165
CACCCACG | 0.249
AGTTCTAG | -0.127
CCGCGCGG | 0.346
AATTCGGA | 0.0232
GCCCAGAC | -0.15
GCTACTCC | -0.145
AATACAGG | 0.111
ATAATACC | 0.212
AATCACCT | 0.312
ATGATACA | 0.289
GATGAGTA | 0.382
GAAGGGTA | 0.0935
AATGACGA | -0.0492
ACTCACGA | 0.243
ACAGTCAA | 0.0811
CGGCACGC | -0.0534
CCCTAGCC | -0.184
ATCATATC | 0.3

Sequence | PBM E-score
TATACTGA | 0.309
CGAGCTCG | 0.307
CATAATCG | 0.0927
ATGAATCG | 0.214
GCACCCCA | 0.151
ACTCAGTC | 0.314
CATGCATC | 0.28
CCAAGCAC | 0.112
AAACACTA | 0.0776
AAGACTCT | 0.209
CATGCTCC | -0.08
CATTCACA | 0.00907
ACGCGCGC | 0.107
AGATCTTA | -0.0915
GTGGAGAA | -0.13
AGCTAGGA | 0.117
GCTCATAA | 0.0821
CCGACTTC | -0.223
CGGCAGTA | -0.109
ATCCAAGC | 0.0358
TATCACCA | 0.0885
CGACTAAC | 0.303
ACACACCG | 0.223
TCATGAGA | 0.101
GCACACCC | 0.139

Sequence | PBM E-score
GAGTCCGA | 0.308
CTTACTCC | 0.0868
ATCAGCTA | 0.0387
AGTAGTTA | 0.0583
GCAATGGA | -0.128
GGGATGAA | -0.00977
CGTAATGA | 0.0462
CTCTCCAG | -0.232
CAACAATG | 0.168
AACATCGG | 0.0341
GAACAATC | -0.0437
ACGACTAG | 0.162
GCCTTGAC | -0.167
AATCATTA | 0.222
CGCGGCTC | 0.278
CTATGATC | 0.112
ATAGGGCG | -0.0674
CTCGAGAA | -0.188
TCCAGAAA | -0.0568
ACACACTC | 0.293
AGGACTGG | 0.113
TAAAGGCA | -0.226
AAGTCAAT | 0.0223
AATCATGG | 0.387
ATGCATCC | -0.152

Sequence | PBM E-score
GCTAGCCA | -0.17
CGGGGTGA | 0.275
CGCCAAGA | -0.0615
GCAGGCCA | 0.117
AGTGATTC | 0.285
TATAGTGA | -0.0332
ACACTAAA | 0.238
CCGACTGA | -0.0635
AGTCATTC | 0.384
CTGAATCC | 0.224
ACGGCGAA | 0.0608
CGGCCGAA | 0.185
GCCTCAAA | -0.0409
CCCTGCAC | -0.0585
ATGATATC | 0.0491
CATGGACC | -0.0938
CCTCCCCC | -0.19
GGAATTCC | -0.279
ATTTGGTG | -0.068
AGCTGCGG | -0.115
CCTCCCAA | -0.246
AAGACCGG | -0.166
CGATCCCG | 0.0117
GTCAGTCA | 0.267
AGTATGAG | 0.0941

Sequence | PBM E-score
ACTCAATC | 0.293
CTGACTAC | 0.361
ACGACTAC | 0.209
CCATATGA | 0.176
ACGCACAT | 0.0403
ACACAGCA | 0.286
ATCACACA | 0.282
CGGATTGA | 0.132
AATTGGCT | -0.0912
CTCAGTCA | 0.362
GTCATCGA | 0.205
AGCAATAA | -0.0386
AATCATCT | 0.185
TCCCACCA | -0.112
AAATGCGA | -0.00728
CCCCGCTA | -0.0924
CCTCACAC | -0.0104
CCGGAGTC | 0.421
ACCTGACG | -0.0943
ATTGCCCA | -0.113
ACACGGAG | -0.0139
ACTCATGC | 0.322
